The campaign covered roughly 5,500 compounds. About 2,000 (36%) were called active. Not shown: some 18% with an inconclusive outcome. Rule as the data show it: active = normalized growth mostly below about 0.91 (no sharp cut-off); inconclusive = no clear call, values can overlap the other calls; inactive = mostly above about 0.92. The list shows a part of the results.
Test: chemical genetic growth profiling, strain panel (AID 1159580);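 also: tested at 20 µM; growth read once vehicle control cultures reached saturation at 30 °C; 1 = growth at the plate median or of vehicle wells; lower values mean less growth of the strain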
Settings: S. cerevisiae deletion strains, growth OD

Measured: normalized growth

NC(=NCCC[C@H](N)C(=O)O)NO
inactive: locus YAL013W, strain DEP1, active compounds read low 1.03 | locus YAL040C, strain CLN3, active compounds read low 1 | locus YCL061C, strain MRC1 (second series), active compounds read low 1.01 | locus YDR363W, strain ESC2, active compounds read low 1.02 | locus YER002W, strain NOP16, active compounds read low 1.01 | locus YGR078C, strain PAC10, active compounds read low 1.02 | locus YNL128W, strain TEP1, active compounds read low 1 | locus YNL175C, strain NOP13, active compounds read low 1 | locus YNL197C, strain WHI3, active compounds read low 1.01 | locus YNL224C, strain SQS1, active compounds read low 0.992 | locus YOR083W, strain WHI5 (second series), active compounds read low 1.01 | locus YPL241C, strain CIN2, active compounds read low 1.01

CC(C)[C@H](N)C(=O)OCCOCn1cnc2c(=O)[nH]c(N)nc21
inactive: locus YAL021C, strain ccr4, active compounds read low 1.06 | locus YAL026C, strain drs2, active compounds read low 1.02 | locus YAL030W, strain snc1, active compounds read low 1.03 | locus YBL061C, strain skt5, active compounds read low 1.02 | locus YBR009C, strain hhf1, active compounds read low 0.961 | locus YBR023C, strain chs3, active compounds read low 1.02 | locus YBR171W, strain sec66, active compounds read low 1.01 | locus YBR231C, strain swc5, active compounds read low 0.934 | locus YBR279W, strain paf1, active compounds read low 1.02 | locus YCL011C, strain gbp2, active compounds read low 1.01 | locus YCL016C, strain dcc1, active compounds read low 1.05 | locus YCL069W, strain vba3, active compounds read low 1 | locus YCR088W, strain abp1, active compounds read low 1.02 | locus YDL005C, strain med2, active compounds read low 1.02 | locus YDL040C, strain nat1, active compounds read low 0.998 | locus YDR001C, strain nth1, active compounds read low 1.01 | locus YDR069C, strain doa4, active compounds read low 1 | locus YDR137W, strain rgp1, active compounds read low 1.08 | locus YDR159W, strain sac3, active compounds read low 0.94 | locus YDR195W, strain ref2 0.973 | locus YDR297W, strain sur2, active compounds read low 1 | locus YDR334W, strain swr1, active compounds read low 1.01 | locus YDR335W, strain msn5, active compounds read low 1.01 | locus YDR392W, strain spt3, active compounds read low 1.03 | locus YEL003W, strain gim4, active compounds read low 0.996 | locus YEL037C, strain rad23, active compounds read low 1.01 | locus YEL061C, strain CIN8 (second series), active compounds read low 1 | locus YER015W, strain faa2, active compounds read low 1.01 | locus YER016W, strain bim1, active compounds read low 1.05 | locus YER111C, strain swi4, active compounds read low 1.03 | locus YER155C, strain BEM2 (second series), active compounds read low 1.11 | locus YFR010W, strain ubp6, active compounds read low 0.974 | locus YGL167C, strain pmr1, active compounds read low 1.01 | locus YGL173C, strain kem1, active compounds read low 1.01 | locus YGL227W, strain vid30, active compounds read low 1.01 | locus YGL240W, strain doc1, active compounds read low 0.993 | locus YGL253W, strain hxk2, active compounds read low 0.981 | locus YHR013C, strain ard1, active compounds read low 1.02 | locus YHR027C, strain rpn1, active compounds read low 1.01 | locus YHR030C, strain SLT2, active compounds read low 1.07 | locus YHR079C, strain IRE1, active compounds read low 1.07 | locus YHR142W, strain chs7, active compounds read low 0.988 | locus YJL092W, strain hpr5, active compounds read low 1.01 | locus YJL095W, strain BCK1 (second series), active compounds read low 1.04 | locus YJL095W, strain BCK1, active compounds read low 1.02 | locus YJL115W, strain asf1, active compounds read low 1.01 | locus YJL129C, strain trk1, active compounds read low 0.982 | locus YJL154C, strain vps35, active compounds read low 1.01 | locus YJL164C, strain tpk1, active compounds read low 0.995 | locus YJL166W, strain qcr8, active compounds read low 1.03 | locus YJL187C, strain SWE1, active compounds read low 1 | locus YJR066W, strain TOR1, active compounds read low 0.99 | locus YKL160W, strain elf1, active compounds read low 1.06 | locus YKR026C, strain gcn3, active compounds read low 1.01 | locus YKR091W, strain srl3, active compounds read low 1.01 | locus YLL001W, strain dnm1, active compounds read low 0.96 | locus YLL026W, active compounds read low 1.01 | locus YLL041C, strain sdh2, active compounds read low 1.03 | locus YLR027C, strain aat2, active compounds read low 1.01 | locus YLR113W, strain HOG1, active compounds read low 0.977 | locus YLR221C, strain rsa3, active compounds read low 0.96 | locus YLR258W, strain gsy2, active compounds read low 1.03 | locus YLR262C, strain YPT6 (second series), active compounds read low 1.01 | locus YLR320W, strain mms22, active compounds read low 0.971 | locus YLR342W, strain FKS1, active compounds read low 1.03 | locus YLR357W, strain rsc2, active compounds read low 1.04 | locus YLR370C, strain arc18, active compounds read low 1.03 | locus YLR384C, strain iki3, active compounds read low 1.03 | locus YML120C, strain ndi1, active compounds read low 0.969 | locus YMR058W, strain fet3, active compounds read low 1.04 | locus YMR125W, strain sto1, active compounds read low 1.04 | locus YMR129W, active compounds read low 1.02 | locus YMR205C, strain PFK2, active compounds read low 1.01 | locus YMR231W, strain pep5, active compounds read low 1 | locus YNL071W, strain lat1, active compounds read low 1.02 | locus YNL183C, strain NPR1, active compounds read low 0.946 | locus YNL209W, strain ssb2, active compounds read low 1.02 | locus YNL248C, strain rpa49, active compounds read low 1.04 | locus YNL322C, strain KRE1 (second series), active compounds read low 1.04 | locus YNR049C, strain mso1, active compounds read low 0.998 | locus YOR001W, strain rrp6, active compounds read low 0.943 | locus YOR070C, strain gyp1, active compounds read low 1.03 | locus YOR080W, strain dia2, active compounds read low 1.01 | locus YOR083W, strain WHI5, active compounds read low 0.992 | locus YOR106W, strain vam3, active compounds read low 1.02 | locus YOR231W, strain MKK1, active compounds read low 1.04 | locus YOR265W, strain rbl2, active compounds read low 1.01 | locus YOR270C, strain vph1, active compounds read low 0.864 | locus YOR290C, strain snf2, active compounds read low 1.05 | locus YPL051W, strain arl3, active compounds read low 1.04 | locus YPL078C, strain atp4, active compounds read low 1.04 | locus YPL106C, strain sse1, active compounds read low 1.06 | locus YPL240C, strain hsp82, active compounds read low 1.01 | locus YPL256C, strain CLN2, active compounds read low 1.08

— PubChem BioAssay AID1159580 (chemical genetic matrix, 2015)
